The target in assay [1] is Thyrotropin-releasing hormone receptor (Homo sapiens) (UniProt P34981). Briefly: qHTS assay to identify small molecule agonists of the thyrotropin-releasing hormone receptor (TRHR) signaling pathway (AID 1346891; calls by dose curve; also: series mostly up to about 58 µM). An outline of the steps:
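Agonist-mode intracellular calcium readout: kinetic fluorescence over 3 min at 1 s intervals after compound addition to TRHR-HEK293 cells (18 h seeded, 2 h dye-loaded at 37 C). Fifteen concentrations, triplicates.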

Assay [2] can be described thus: Caspase-3/7 induction in HepG2 cells by small molecules, qHTS assay (AID 1346978). Also: nearly all actives have a fitted effect of over 15% in size. In a few lines: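 Caspase-3/7 induction was measured by Caspase-Glo 3/7 luminescence (30 min, room temperature) after a 17 hr compound exposure of wild-type HepG2 cells seeded at 2,000 per well and pre-incubated 5 hr.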
Assay [3] can be described thus: Caspase-3/7 induction in CHO-K1 cells by small molecules, qHTS cell viability counter screen (AID 1346979). Also: nearly all actives have a fitted effect of over 35% in size. Also: potency is read from the fitted curve at half-maximal effect. An outline of the steps: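 Cytotoxicity counter screen: CellTiter-Fluor added to compound-treated wild-type CHO-K1 cells at 16 h (37C, 5% CO2), fluorescence measured 1 h later; same wells as caspase-3/7 measurement.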
Assay [4] in a line: Caspase-3/7 induction in CHO-K1 cells by small molecules, qHTS assay (AID 1346980). Also: nearly all actives have a fitted effect of over 15% in size. An outline of the steps:
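Luminescent Caspase-Glo 3/7 read (30min, room temperature) quantified apoptosis induction. Cells were wild-type CHO-K1, treated with compound for 17hr at 37 C and 5% CO2.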

Assay [5] can be described thus: Caspase-3/7 induction in HepG2 cells by small molecules, qHTS cell viability counter screen (AID 1346981). Also: series mostly up to about 92 µM; nearly all actives have a fitted effect of over 30% in size. An outline of the steps:
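Treatment of HepG2 cells with DMSO-delivered compounds ran 16 hr at 37 C following a 5-hr pre-incubation of 2,000 cells/well. CellTiter-Fluor fluorescence, read after 1 hr, served as the viability measure in a qHTS format.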

Assay [6] deals with Cytochrome P450 2D6 (Homo sapiens) (UniProt P10635). The assay is described as follows: Cytochrome P450 Family 2 Subfamily D Member 6 (CYP2D6) small molecule antagonists: luciferase reporter qHTS assay (AID 1671196). Also: nearly all actives have a fitted effect of over 50% in size. Also: potency is read from the fitted curve at half-maximal effect. In a few lines: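 Chemicals tested for interference with CYP2D6 activity; proluciferin substrate, NADPH regeneration, 1 h at room temperature, luminescent detection.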
Chain of Cytochrome P450 2D6 (Homo sapiens) (P10635 whole entry, looked up): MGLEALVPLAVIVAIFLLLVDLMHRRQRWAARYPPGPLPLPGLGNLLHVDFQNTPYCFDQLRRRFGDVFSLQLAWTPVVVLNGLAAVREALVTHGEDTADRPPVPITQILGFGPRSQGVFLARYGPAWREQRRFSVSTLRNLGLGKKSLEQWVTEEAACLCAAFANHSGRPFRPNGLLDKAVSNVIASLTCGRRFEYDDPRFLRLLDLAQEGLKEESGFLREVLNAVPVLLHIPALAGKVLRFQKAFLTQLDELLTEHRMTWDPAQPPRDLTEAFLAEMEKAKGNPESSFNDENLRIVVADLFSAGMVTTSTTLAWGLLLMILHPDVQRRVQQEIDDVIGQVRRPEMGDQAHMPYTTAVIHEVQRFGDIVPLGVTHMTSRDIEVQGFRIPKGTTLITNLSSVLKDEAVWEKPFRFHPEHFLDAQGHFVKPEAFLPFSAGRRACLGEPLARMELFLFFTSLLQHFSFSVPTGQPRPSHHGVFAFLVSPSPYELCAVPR

Assay [7] deals with Cytochrome P450 2C9 (Homo sapiens) (UniProt P11712). The assay is described as follows: Cytochrome P450 Family 2 Subfamily C Member 9 (CYP2C9) small molecule antagonists: luciferase reporter qHTS assay (AID 1671198). Also: nearly all actives have a fitted effect of over 50% in size. Also: potency is read from the fitted curve at half-maximal effect. An outline of the steps:
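Enzyme-substrate mix preincubated with compound 10 min at room temperature; reaction started with NADPH regeneration solution, 1 h 37C. Luminescent luciferin product read after 20 min detection reagent.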

In assay [8] the target is Cytochrome P450 1A2 (Homo sapiens) (UniProt P05177). Briefly: Cytochrome P450 Family 1 Subfamily A Member 2 (CYP1A2) small molecule antagonists: luciferase reporter qHTS assay (AID 1671199). Also: nearly all actives have a fitted effect of over 50% in size. Also: potency is read from the fitted curve at half-maximal effect. An outline of the steps: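 Read-out is luminescence from luciferin detection reagent (20 min) proportional to CYP1A2 activity; compounds in DMSO preincubated 10 min with enzyme and proluciferin substrate, then NADPH regeneration solution, 1 h, room temperature.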
Chain of Cytochrome P450 1A2 (Homo sapiens) (P05177 whole entry, looked up): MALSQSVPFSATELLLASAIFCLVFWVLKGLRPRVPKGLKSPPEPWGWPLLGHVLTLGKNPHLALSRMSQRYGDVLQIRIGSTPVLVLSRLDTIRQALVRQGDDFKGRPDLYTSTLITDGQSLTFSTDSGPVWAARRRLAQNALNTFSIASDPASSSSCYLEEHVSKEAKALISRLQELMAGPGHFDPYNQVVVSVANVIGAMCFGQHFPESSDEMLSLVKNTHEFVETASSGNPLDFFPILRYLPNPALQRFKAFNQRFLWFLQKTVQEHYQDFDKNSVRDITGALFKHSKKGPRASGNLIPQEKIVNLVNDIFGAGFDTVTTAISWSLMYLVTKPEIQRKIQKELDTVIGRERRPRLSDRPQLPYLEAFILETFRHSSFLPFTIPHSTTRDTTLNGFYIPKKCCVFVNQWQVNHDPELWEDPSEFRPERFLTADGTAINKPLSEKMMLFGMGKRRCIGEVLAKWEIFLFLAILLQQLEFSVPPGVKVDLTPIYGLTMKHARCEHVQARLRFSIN

In assay [9] the target is Voltage-gated inwardly rectifying potassium channel KCNH2 (Homo sapiens) (UniProt Q12809). Briefly: Human Ether-a-go-go-Related Gene (hERG) channel small molecule antagonists: fluorescence cell-based qHTS assay (AID 1671200). Also: nearly all actives have a fitted effect of over 50% in size. Also: potency is read from the fitted curve at half-maximal effect. An outline of the steps: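 Thallium flux as potassium surrogate: FluxOR II dye loaded 1 h at room temperature into hERG-expressing U2OS cells, then stimulus buffer added after 10 min. Kinetic 480 nm excitation/540 nm emission read, 2 min.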
Chain of Voltage-gated inwardly rectifying potassium channel KCNH2 (Homo sapiens) (Q12809 whole entry, looked up): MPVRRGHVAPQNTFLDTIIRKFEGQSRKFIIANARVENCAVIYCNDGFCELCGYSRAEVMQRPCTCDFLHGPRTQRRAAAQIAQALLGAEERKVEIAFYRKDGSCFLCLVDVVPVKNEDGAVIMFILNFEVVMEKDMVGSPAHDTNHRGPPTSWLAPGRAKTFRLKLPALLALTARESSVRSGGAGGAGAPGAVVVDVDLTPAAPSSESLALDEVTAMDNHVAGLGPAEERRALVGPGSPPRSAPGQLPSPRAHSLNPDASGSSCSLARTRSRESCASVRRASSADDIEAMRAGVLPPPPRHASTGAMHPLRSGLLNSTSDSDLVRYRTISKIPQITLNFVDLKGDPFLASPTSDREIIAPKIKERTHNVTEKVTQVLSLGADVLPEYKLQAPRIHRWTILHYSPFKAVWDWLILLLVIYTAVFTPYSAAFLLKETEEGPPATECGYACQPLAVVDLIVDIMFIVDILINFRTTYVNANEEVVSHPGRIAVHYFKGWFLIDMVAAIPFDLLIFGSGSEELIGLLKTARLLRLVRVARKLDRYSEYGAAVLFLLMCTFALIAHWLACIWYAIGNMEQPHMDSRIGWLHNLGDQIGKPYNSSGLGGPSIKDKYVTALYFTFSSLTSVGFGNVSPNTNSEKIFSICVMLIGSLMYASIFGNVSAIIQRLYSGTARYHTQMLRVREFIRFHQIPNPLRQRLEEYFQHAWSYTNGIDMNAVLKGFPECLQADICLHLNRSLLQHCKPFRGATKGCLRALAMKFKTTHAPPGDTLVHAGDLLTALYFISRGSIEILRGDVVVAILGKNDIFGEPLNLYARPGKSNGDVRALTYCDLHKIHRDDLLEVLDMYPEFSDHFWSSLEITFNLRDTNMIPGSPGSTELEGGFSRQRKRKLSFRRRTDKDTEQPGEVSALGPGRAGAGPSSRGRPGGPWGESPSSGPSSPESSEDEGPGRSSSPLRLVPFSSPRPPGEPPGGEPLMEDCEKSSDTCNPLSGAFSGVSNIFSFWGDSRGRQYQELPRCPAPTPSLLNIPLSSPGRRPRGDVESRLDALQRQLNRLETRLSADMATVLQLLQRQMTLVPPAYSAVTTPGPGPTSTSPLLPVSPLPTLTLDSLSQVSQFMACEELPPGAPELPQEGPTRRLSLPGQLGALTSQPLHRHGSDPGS

The target of assay [10] is Cytochrome P450 3A4 (Homo sapiens) (UniProt P08684). Briefly: Cytochrome P450 Family 3 Subfamily A Member 4 (CYP3A4) small molecule antagonists: luciferase reporter qHTS assay (AID 1671201). Also: nearly all actives have a fitted effect of over 50% in size. Also: potency is read from the fitted curve at half-maximal effect. An outline of the steps:
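Recombinant human CYP3A4 converts a proluciferin substrate to luciferin over 1 h at room temperature after NADPH regeneration solution is added (compound preincubated 10 min); detection reagent stops reaction, luminescence read 20 min later as relative units.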

Assay [11] is described as follows: Human pregnane X receptor (PXR) small molecule agonists, qHTS cell viability counter screen (AID 1346977). Also: nearly all actives have a fitted effect of over 50% in size. In a few lines: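 Same-well viability read: CellTiter-Fluor added after 23 hr compound exposure, fluorescence measured 1 hr later. Cells were PXR-Luc HepG2 seeded at 2,000/well in 5% charcoal-stripped FBS medium, rested 5 hr before dosing at 37 C.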
Assay [12] deals with Nuclear receptor subfamily 1 group I member 2 (Homo sapiens) (UniProt O75469). Briefly: Human pregnane X receptor (PXR) small molecule agonists, qHTS assay (AID 1346982). Also: nearly all actives have a fitted effect of over 35% in size. Also: potency is read from the fitted curve at half-maximal effect. An outline of the steps:
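Stable HepG2 line reporting PXR-mediated CYP3A4 expression via luciferase. Treatment: 24 hr with compounds in DMSO at 37 C. Detection: ONE-Glo luminescence.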

The target in assay [13] is Cytochrome P450 2C19 (Homo sapiens) (UniProt P33261). The assay is described as follows: Cytochrome P450 Family 2 Subfamily C Member 19 (CYP2C19) small molecule antagonists: luciferase reporter qHTS assay (AID 1671197). Also: nearly all actives have a fitted effect of over 65% in size. Also: potency is read from the fitted curve at half-maximal effect. An outline of the steps: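 Compounds were tested on CYP2C19 activity via proluciferin conversion to luciferin. The 37C, 1 h reaction followed NADPH addition; detection reagent stopped it.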
Chain of Cytochrome P450 2C19 (Homo sapiens) (P33261 whole entry, looked up): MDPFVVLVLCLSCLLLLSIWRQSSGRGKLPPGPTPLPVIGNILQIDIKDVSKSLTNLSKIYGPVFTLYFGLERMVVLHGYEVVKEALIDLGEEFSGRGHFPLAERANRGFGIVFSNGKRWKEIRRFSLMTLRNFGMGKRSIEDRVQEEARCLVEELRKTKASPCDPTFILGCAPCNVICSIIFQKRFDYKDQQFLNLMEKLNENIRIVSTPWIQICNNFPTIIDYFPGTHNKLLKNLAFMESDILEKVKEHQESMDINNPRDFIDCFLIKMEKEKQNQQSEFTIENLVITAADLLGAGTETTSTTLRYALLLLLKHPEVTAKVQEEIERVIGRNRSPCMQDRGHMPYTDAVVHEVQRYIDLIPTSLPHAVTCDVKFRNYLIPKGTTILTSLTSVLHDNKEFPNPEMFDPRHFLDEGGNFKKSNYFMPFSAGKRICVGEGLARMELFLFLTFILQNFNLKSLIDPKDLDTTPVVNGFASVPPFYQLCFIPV

The target in assay [14] is Nuclear receptor subfamily 1 group I member 2 (Rattus norvegicus) (UniProt Q9R1A7). The assay is described as follows: Rat pregnane X receptor (rPXR) activation by small molecules, qHTS assay (AID 1346983). Also: nearly all actives have a fitted effect of over 20% in size. As to conditions: rPXR luciferase reporter cells, One-Glo luminescence, 24 h; max activation: active compounds read high. In a few lines:
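Luminescent readout (One-Glo luciferase, 30 min room temperature) followed 24 hr compound treatment at 37 C of rPXR cells plated 2,000 per well and preincubated 5hr; qHTS format with compounds delivered in DMSO.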

For assay [15], the target named is Nuclear receptor subfamily 1 group I member 2 (Homo sapiens) (UniProt O75469). Briefly: Human pregnane X receptor (PXR) activation by small molecules, qHTS assay (AID 1346985). Also: nearly all actives have a fitted effect of over 40% in size. An outline of the steps: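 DPX-2 cells (HepG2 co-transfected with a PXR response element and a CYP3A4-promoter luciferase construct) were seeded at 2,000 per well, rested 5 hr at 37C, then exposed to DMSO-dissolved compounds for 24 hr. Activation was read as luciferase luminescence.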
Chain of Nuclear receptor subfamily 1 group I member 2 (Homo sapiens) (O75469 whole entry, looked up): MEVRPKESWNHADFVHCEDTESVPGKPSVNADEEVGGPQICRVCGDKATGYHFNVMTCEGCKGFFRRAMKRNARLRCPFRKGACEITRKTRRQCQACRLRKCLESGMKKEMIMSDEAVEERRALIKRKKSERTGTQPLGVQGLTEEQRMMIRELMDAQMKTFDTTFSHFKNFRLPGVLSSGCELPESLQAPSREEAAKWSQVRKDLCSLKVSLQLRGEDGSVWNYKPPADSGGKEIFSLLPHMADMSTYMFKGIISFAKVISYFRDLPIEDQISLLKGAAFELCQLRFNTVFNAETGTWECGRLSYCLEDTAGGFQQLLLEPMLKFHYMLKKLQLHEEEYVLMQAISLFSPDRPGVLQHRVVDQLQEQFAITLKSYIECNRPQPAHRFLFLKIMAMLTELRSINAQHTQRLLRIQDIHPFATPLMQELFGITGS

The text below walks through data of PubChem BioAssay (Tox21).

Structures are written as SMILES. A number with no mark means an inactive call. Inconclusive results are not listed. The source made the active and inactive calls. Unless noted, calls follow the shape of the dose curve; as a rule, active = well fitted curve in the direction sought with a large enough effect in the repeat runs; inconclusive = weak or mixed curves; inactive = no such curve, though single readings can be large; an effect the other way counts as inactive or inconclusive.
% is scaled to controls: 0 for no effect and ±100 for the full control effect.

Chain of Cytochrome P450 3A4 (Homo sapiens) (P08684 whole entry, looked up): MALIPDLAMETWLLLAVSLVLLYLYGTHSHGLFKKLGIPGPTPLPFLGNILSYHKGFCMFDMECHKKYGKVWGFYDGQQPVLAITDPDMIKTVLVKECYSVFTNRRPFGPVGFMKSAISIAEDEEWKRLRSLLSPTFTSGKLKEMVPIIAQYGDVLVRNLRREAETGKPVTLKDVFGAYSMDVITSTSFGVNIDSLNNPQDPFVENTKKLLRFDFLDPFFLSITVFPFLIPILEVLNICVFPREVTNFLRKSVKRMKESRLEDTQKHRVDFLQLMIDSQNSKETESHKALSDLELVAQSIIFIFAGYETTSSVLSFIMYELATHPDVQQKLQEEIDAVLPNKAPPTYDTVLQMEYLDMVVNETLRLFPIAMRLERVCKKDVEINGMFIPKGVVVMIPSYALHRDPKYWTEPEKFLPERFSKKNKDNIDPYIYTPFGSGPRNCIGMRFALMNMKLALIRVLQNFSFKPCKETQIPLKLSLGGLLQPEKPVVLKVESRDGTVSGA
Chain of Thyrotropin-releasing hormone receptor (Homo sapiens) (P34981 whole entry, looked up): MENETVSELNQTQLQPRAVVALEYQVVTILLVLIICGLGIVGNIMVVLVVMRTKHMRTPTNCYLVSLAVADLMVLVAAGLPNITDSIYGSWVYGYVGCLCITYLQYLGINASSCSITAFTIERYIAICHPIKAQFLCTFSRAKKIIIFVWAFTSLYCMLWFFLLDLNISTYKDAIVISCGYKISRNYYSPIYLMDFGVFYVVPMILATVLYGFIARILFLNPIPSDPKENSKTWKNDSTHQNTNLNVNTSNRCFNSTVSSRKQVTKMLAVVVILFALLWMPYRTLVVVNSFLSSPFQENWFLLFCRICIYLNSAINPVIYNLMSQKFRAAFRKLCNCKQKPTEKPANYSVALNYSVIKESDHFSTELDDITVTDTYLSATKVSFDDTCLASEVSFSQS
Chain of Cytochrome P450 2C9 (Homo sapiens) (P11712 whole entry, looked up): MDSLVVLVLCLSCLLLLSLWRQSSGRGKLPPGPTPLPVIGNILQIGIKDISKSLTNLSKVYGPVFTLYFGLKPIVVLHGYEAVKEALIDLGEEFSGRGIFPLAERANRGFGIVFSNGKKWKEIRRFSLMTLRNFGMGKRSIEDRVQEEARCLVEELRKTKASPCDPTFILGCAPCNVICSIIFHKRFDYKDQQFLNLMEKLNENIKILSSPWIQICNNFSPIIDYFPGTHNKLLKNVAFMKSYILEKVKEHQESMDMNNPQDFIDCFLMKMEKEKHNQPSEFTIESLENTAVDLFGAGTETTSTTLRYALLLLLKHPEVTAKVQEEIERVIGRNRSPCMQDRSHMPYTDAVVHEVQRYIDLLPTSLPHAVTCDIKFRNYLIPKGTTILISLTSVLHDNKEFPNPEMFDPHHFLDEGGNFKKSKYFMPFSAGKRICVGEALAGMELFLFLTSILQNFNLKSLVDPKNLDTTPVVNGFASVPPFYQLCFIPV
Chain of Nuclear receptor subfamily 1 group I member 2 (Rattus norvegicus) (Q9R1A7 whole entry, looked up): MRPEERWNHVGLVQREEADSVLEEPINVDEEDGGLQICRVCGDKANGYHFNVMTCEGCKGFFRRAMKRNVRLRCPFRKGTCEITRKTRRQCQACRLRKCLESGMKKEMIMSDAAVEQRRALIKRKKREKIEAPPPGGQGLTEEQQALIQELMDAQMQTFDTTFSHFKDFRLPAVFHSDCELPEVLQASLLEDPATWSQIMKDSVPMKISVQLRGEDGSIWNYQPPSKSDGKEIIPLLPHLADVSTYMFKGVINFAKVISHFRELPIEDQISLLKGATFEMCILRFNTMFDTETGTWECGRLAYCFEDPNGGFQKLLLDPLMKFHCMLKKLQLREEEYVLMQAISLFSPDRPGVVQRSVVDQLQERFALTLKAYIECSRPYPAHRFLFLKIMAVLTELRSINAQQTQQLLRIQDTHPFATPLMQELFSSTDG

For `O=C(O)c1ccc(O)cc1O`, the molecule was called inactive in assay [1] and in assay [4]. The Potency entry in [2], in [3], in [5], in assay [6], in [7] and in assay [8] was “inactive” throughout. Also, the Potency entry in assay [9] and in assay [10] was “inactive” in each case.
On to `COc1ccc(-n2nc(C(F)F)cc2-c2ccc(S(C)=O)cc2)cc1` (configuration not stated), for which the call in assay [1] and in [4] was inactive. The Potency result in assay [11], in [5] and in assay [9] was “inactive” throughout. For the same molecule, the Potency was 30.6 µM (active) in assay [12]; 35.6 µM (active) in assay [6]; 2 µM (active) in [13]; 31.7 µM (active) in assay [7]; 31.7 µM (active) in [8]; 31.7 µM (active) in [10].
With `O=[N+]([O-])C1(Br)COCOC1`, the outcome in assay [1] and in [4] was inactive. In addition, the Potency entry in assay [2], in [5] and in assay [6] was “inactive” throughout. In addition, the Potency in assay [3] is 54.5 µM (active); in [13] it was 15.9 µM (active); in [8] it was 15.9 µM (active); in [9], 54.9 µM (active).
In the case of `CC(C)COC(=O)c1ccc(O)cc1`, the call in [1] and in assay [4] was inactive. The Potency entry in assay [11], in assay [5] and in assay [9] was “inactive” in each case. The Potency was 3.06 µM (active) in [12], 3.17 µM (active) in assay [13], 25.2 µM (active) in assay [7] and 2.82 µM (active) in assay [8].
On to `O=C(Oc1ccccc1)c1ccc2ccccc2c1O`, for which the molecule was classed as inactive in assay [1] and in assay [4]. Also, the Potency entry in assay [2], in [3], in assay [5] and in assay [10] was “inactive” each time. Further, the Potency in assay [13] is 79.6 µM (active); in assay [7], 12.6 µM (active); in assay [8] it was 5.64 µM (active).
On to `CC1=CC[C@@]23C[C@@H]1C(C)(C)[C@@H]2CC[C@H]3C`, for which the molecule was called inactive in assay [1] and in assay [4]. The Potency result in assay [11], in assay [5], in assay [12], in [6] and in assay [9] was “inactive” in each case. Besides, in assay [10], the Potency was 79.6 µM (active).
`CC(C)c1ccc(C#N)cc1`: the outcome in [1] was inactive. For the same molecule, the Potency result in assay [2], in [3], in assay [5], in [12], in [6] and in assay [13] was “inactive” each time. The Potency entry in assay [7], in assay [8] and in assay [9] was “inactive” each time.
As to `CC(=O)OC(C)C[N+](C)(C)C` (configuration not stated), the Potency result in [11], in assay [2], in [3], in assay [5], in [12] and in assay [15] was “inactive” in each case. For the same molecule, the Potency entry in assay [6], in [13], in assay [7], in [9] and in [10] was “inactive” each time. For the same molecule, the call in assay [4] was inactive. The max activation in assay [14] was -2.41%.
In the case of `CC(C)C1CCC(C(=O)N[C@H](Cc2ccccc2)C(=O)O)CC1` (some centres not stated), the Potency entry in [11], in assay [2], in [3], in assay [5], in assay [12] and in [15] was “inactive” in each case. Also, the Potency entry in assay [6], in assay [8], in assay [9] and in assay [10] was “inactive” throughout. In addition, the result in [4] was inactive. In addition, the max activation in assay [14] is -2.46%. Further, the Potency in assay [7] is 11 µM (active).
